Screening results from PubChem BioAssay.
IMPase inh: membrane-permeable compound that blocks inositol monophosphatase; P97697; CHO-M1 cells, IP1 accumulation, HTRF TR-FRET ratio; inhibition (IP1 accumulation), % at 46.1 µM; 120,000 tested, under 10 active; AID 901; active = well fitted curve in the direction sought with a large enough effect in the signal ratio, not every such curve was filed as active; inconclusive = small, poorly fitted or top-dose-only effect, or a change in a side signal; inactive = no such curve, though single readings can be large or run the other way; the % refers to the signal ratio;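 note: cells stimulated with carbachol in lithium chloride buffer; plate controls were DMSO basal wells for no effect and reference inhibitor wells for full effect; higher means more IMPase inhibition seen as more IP1 and lower FRET ratio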
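Carbachol-driven Gq signalling in CHO-M1 cells (2000/well) generates IP1. Compounds that block IMPase raise IP1 and so reduce the FRET signal from Eu-anti-IP1 and d2-IP1 after a 10 min room-temperature lysis.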
ALDH1A1 block: ALDH1A1 (human) enzyme inhibition; Purified ALDH1A1, NADH fluorescence, propionaldehyde substrate; Potency, µM (doses to about 75.3 µM), inactives show at the highest dose activity, negative = inhibition, hits mostly inhibitors; 7.3% of 220,000 active; AID 1030;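 note: potency is the fitted concentration of half-maximal effect; plate controls were no enzyme wells and a reference inhibitor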
HPGD block: HPGD (human) dehydrogenase inhibition; P15428; purified HPGD, NADH fluorescence kinetic, PGE2 substrate; Potency, µM, for the others: at the highest dose activity change, negative = inhibition, actives largely listed as inhibitors; 4.3% of 150,000 active; AID 894; note: potency is the fitted concentration of half-maximal effect
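20 nM HPGD preincubated 15 min at room temperature with compound in 50 mM Tris-HCl pH 8, 0.01% Tween 20. Started with 1 mM NAD+ and 30 uM prostaglandin E2; NADH fluorescence (360/450 nm) read 5 times over 30-s intervals, last minus first.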
ALOX12 inhib: inhibitors of human 12-lipoxygenase (ALOX12). Potency, µM (doses to about 57.1 µM), for inactives: at the highest dose activity change, negative = inhibition, most hits filed as inhibitors. 0.12% of 150,000 active. AID 1452. P18054. purified 12-hLO, xylenol orange hydroperoxide absorbance; active = well fitted curve in the direction sought with a large enough effect; inconclusive = small, poorly fitted or top-dose-only effect, or another doubt; inactive = no such curve, though single readings can be large; an effect the other way counts as inactive or inconclusive; note: potency is the fitted concentration of half-maximal effect; nearly all actives have a fitted effect of over 55% in size
Target sequence (P18054 whole entry, looked up): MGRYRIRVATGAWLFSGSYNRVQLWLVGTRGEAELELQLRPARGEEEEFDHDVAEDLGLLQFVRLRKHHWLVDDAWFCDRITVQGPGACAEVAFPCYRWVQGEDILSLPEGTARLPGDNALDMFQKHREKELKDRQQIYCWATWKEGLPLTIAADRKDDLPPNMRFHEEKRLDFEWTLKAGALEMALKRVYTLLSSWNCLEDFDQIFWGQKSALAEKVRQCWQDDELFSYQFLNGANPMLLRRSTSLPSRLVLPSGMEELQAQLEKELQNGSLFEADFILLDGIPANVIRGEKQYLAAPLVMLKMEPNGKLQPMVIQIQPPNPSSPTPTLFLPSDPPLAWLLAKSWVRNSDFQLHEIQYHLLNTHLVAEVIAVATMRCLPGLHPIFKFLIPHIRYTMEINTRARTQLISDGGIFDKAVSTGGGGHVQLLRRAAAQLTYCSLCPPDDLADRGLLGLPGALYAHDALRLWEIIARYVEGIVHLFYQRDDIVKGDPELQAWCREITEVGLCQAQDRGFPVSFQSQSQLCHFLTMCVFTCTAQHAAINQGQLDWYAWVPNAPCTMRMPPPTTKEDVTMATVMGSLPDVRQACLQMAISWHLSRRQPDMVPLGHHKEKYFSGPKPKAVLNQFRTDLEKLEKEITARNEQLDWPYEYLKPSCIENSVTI
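Purified human 12hLO (150 nM), preincubated 15 min with compound, then 40 uM arachidonic acid for 30 min, room temperature, Hepes pH 7.0 with 0.01% Triton X-100. Hydroperoxide detected by ferrous iron/xylenol orange; 573/405 nm absorbance ratio gives reaction progress.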
PNC inhibitor: perinucleolar compartment assembly inhibition | PC3M PTB-GFP, PNC prevalence imaging, 16 h; hits give low values | activity change (PNC), negative = inhibition, % at 10 µM | 3.1% of 140,000 active | AID 2417;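 active = readout at or below -70, meaning at least 70% loss of cells showing the perinucleolar compartment, a nuclear body marking cancer cells; inconclusive = readout between -30 and a set limit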;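 note: plate controls were DMSO wells for no effect and camptothecin positive control wells for full effect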
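Compounds are pinned in duplicate onto adhered PC3M cells stably expressing GFP-tagged PTB and incubated 16 h at 37 C. Cells are then fixed, nuclei stained with Hoechst, and PNC-positive cells counted.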
IMPase Li inh: cell-permeable IMPase inhibitors with lithium potentiation; CHO-M1 cells, IP1 TR-FRET (IP-One), carbachol + lithium; Potency, µM (series often up to 59.4 µM), without a hit: at the highest dose activity, negative = IMPase inhibition, hits mostly inhibitors; 0.35% of 210,000 active; AID 1457; active = well fitted curve in the direction sought with a large enough effect; inconclusive = small, poorly fitted or top-dose-only effect, or another doubt; inactive = no such curve, though single readings can be large; an effect the other way counts as inactive or inconclusive;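 note: IP1 builds up when IMPase is blocked and the TR-FRET signal falls; potency is the fitted concentration of half-maximal effect; plate controls were basal vehicle for no effect and high inhibitor control for full effect; nearly all actives have a fitted effect of over 50% in size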
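Lithium-sensitised IP1 accumulation assay; M1-expressing CHO cells treated 30 min at 37C with compound. Competitive antibody detection by time-resolved FRET followed a 10 min room-temperature lysis step.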
Starred values were filed as active, the others as inactive; [ ] = another dose, or the depositor's remark. Only some compounds are listed: those with a hit (about 11% of all), similar ones and a draw of the others. Unless noted, calls come from the whole dose curve; as a rule, active = well fitted inhibition curve with a large enough effect (not every such curve was filed as active); inconclusive = small, poorly fitted or top-dose-only effect, or another doubt; inactive = no such curve, though single readings can be large or run the other way. Unless noted, % is set by controls: 0 for no effect and ±100 for the full control effect.

Screening Cc1[nH]n(-c2ccc(Cl)cc2)c(=O)c1/C=N/c1nnc(-c2ccccc2)s1 returned ALDH1A1 block -8%, HPGD block 28µM*, ALOX12 inhib -3%, PNC inhibitor 45 and IMPase Li inh 4%.
COc1ccc2[nH]cc(CCNc3nc(-c4cccnc4)nc4ccccc34)c2c1 was read as ALDH1A1 block inconclusive and IMPase Li inh 22%.
`O=C(CSc1ccc2nnc(CCNS(=O)(=O)c3ccccc3)n2n1)Nc1nc2ccccc2s1` gave ALDH1A1 block 25µM*, HPGD block -4%, ALOX12 inhib -3%, PNC inhibitor -13 and IMPase Li inh 3%.
`COc1ccccc1-c1nn2c(C(F)(F)F)nnc2s1` gave IMPase inh -1, ALDH1A1 block inconclusive, HPGD block inconclusive, ALOX12 inhib -5%, PNC inhibitor 30 and IMPase Li inh 7.9µM*.
CCOC(=O)N1CCC(N2Cc3cccc(C(=O)Nc4ccc(F)cc4)c3C2=O)CC1 was read as IMPase inh 6, ALDH1A1 block 6%, HPGD block -14%, ALOX12 inhib -8%, PNC inhibitor 41 and IMPase Li inh 5%[38.3 µM].
For O=P(CO)(Cc1ccccc1)Cc1ccccc1 the results were IMPase inh 5, ALDH1A1 block 8%, HPGD block 16µM*, ALOX12 inhib 9%, PNC inhibitor inconclusive and IMPase Li inh -10%[38.3 µM].
O=C(O)Cc1cc(Cl)ccc1O was read as ALDH1A1 block 5%[13.5 µM], HPGD block -7%, ALOX12 inhib -6%[11.4 µM] and IMPase Li inh -5%.
Screening COc1ccc(CSc2nncn2N)cc1[N+](=O)[O-] returned ALDH1A1 block inconclusive, HPGD block -15%, ALOX12 inhib 0%, PNC inhibitor -89* and IMPase Li inh -7%.
Screening Cc1ccc(Oc2coc3cc(OCC(=O)NC4CCCCC4)ccc3c2=O)cc1 returned IMPase inh -9.
`O=C(CSc1nnc(COc2cccc3ccccc23)o1)N1CCN(C(=O)c2ccco2)CC1` gave ALDH1A1 block -6%, HPGD block -9%, ALOX12 inhib -1%, PNC inhibitor inconclusive and IMPase Li inh 8%.
CNc1ncncc1-c1ccccc1C was read as ALDH1A1 block 10% and IMPase Li inh -1%.
COc1ccc(CCN2C(=S)N(C)C(=O)C2CC(=O)Nc2ccc(OC)cc2)cc1 (stereo unspecified) was read as ALDH1A1 block 4.5µM* and IMPase Li inh 7%.
Cc1cc(OCC(=O)NC(C)C)cc(C)c1Cl was read as IMPase inh -9, ALDH1A1 block -6%, HPGD block -23%, ALOX12 inhib 2%, PNC inhibitor -100* and IMPase Li inh -2%.
`CCc1ccccc1NC(=O)CN(c1cc(C(F)(F)F)ccc1Cl)S(=O)(=O)c1ccccc1` gave IMPase inh 6.
Nc1ccc(Sc2nnnn2-c2ccccc2)c(Cl)c1 was read as IMPase inh -9, ALDH1A1 block 22µM*, HPGD block -2%, ALOX12 inhib -5%, PNC inhibitor inconclusive and IMPase Li inh 26%[38.3 µM].
`CC(C)OC(=O)c1ccc(Cn2nnc3sc4c(c3c2=O)CCCC4)cc1` gave IMPase inh 6.
